# Assay results reported in PubChem BioAssay (NCATS).
# “And” between values parts separate entries of the source, which are not always exact repeats. Equal values may be shown once. Results filed as inconclusive are left out. A call without a number means that no potency is given here. The source made the active and inactive calls. Unless noted, calls follow the shape of the full dose curve.
# Tests used:
# [1] = molecular target: Cytochrome P450 2D6 (Homo sapiens) (UniProt P10635); test: Cytochrome P450 family 2 subfamily D member 6 (CYP2D6) small molecule antagonists: luciferase biochemical (cell-free) qHTS assay (AID 1645840; active = well fitted curve in the direction sought with a large enough effect in the repeat runs; an effect the other way counts as inactive or inconclusive; also: nearly all actives have a fitted effect of over 55% in size)
# Procedure, shortened: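 P450-Glo CYP2D6 system: proluciferin substrate converted by enzyme to luciferin, read by luminescence proportional to activity. Enzyme-substrate mix with compound 10 min at room temperature, then NADPH regeneration 1 h before detection reagent.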
# [2] = molecular target: Cytochrome P450 2C9 (Homo sapiens) (UniProt P11712); test: Cytochrome P450 family 2 subfamily C member 9 (CYP2C9) small molecule antagonists: luciferase biochemical (cell-free) qHTS assay (AID 1645842; active = well fitted curve in the direction sought with a large enough effect in the repeat runs; an effect the other way counts as inactive or inconclusive; also: nearly all actives have a fitted effect of over 55% in size)
# Procedure, shortened: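 P450-Glo CYP2C9 system: proluciferin substrate with enzyme in mix containing 0.4% BSA, 10 min at room temperature, then NADPH regeneration solution added and incubated 1 h at 37C. Detection reagent stopped reaction; luminescence read after 20 min as RLU.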
# [3] = A High-Content qHTS Against Drug Library for the Identification of Small Molecules that Inhibit DYT1 Early Onset Primary Dystonia-Associated Cell Pathology (AID 1645839)
# Procedure, shortened: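 Induced EGFP-delE TorsinA cells are imaged after 48 h of compound treatment. Punctate fusion-protein distribution gives the %pathology value, while nuclei counts flag toxicity. Wild-type EGFP-hTOR1A cells define the normal pattern.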
# [4] = Primary qHTS to identify inhibitors of SARS-CoV-2 cell entry (AID 1645846); conditions: activity change, negative = inhibition: at 57.1 µM (top of the series) unless noted; also: nearly all actives have a fitted effect of over 45% in size; also: potency is read from the fitted curve at half-maximal effect
# Procedure, shortened: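 Luminescence readout (Bright-Glo luciferase) 48 h after pseudoparticle addition. HEK293-ACE2 cells, 1500/well; compound pre-incubation 1 h; Normalized to spike PP and bald PP.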
# [5] = Primary qHTS for inhibitors of nuclear receptor binding SET domain protein 2 (NSD2) in an isogenic RCH-ACV NSD2 p.E1099K mutant (9B) (AID 1645876; active = well fitted curve in the direction sought with a large enough effect; an effect the other way counts as inactive or inconclusive; also: nearly all actives have a fitted effect of over 70% in size)
# [6] = Cytotoxicity counterscreen for inhibitors of SARS-CoV-2 cell entry (AID 1645845); also: nearly all actives have a fitted effect of over 50% in size
# Procedure, shortened: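 After a 15 min room-temperature ATPLite 1step step, luminescence reflected ATP remaining in HEK293-ACE2 cells exposed to compound for 1 h plus 48 h at 37 C, with percent activity set by cell and no-cell controls.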
# [7] = molecular target: N-terminal Xaa-Pro-Lys N-methyltransferase 1 (Homo sapiens) (UniProt Q9BV86); test: Confirmatory qHTS for Inhibitors of N-terminal methyltransferase 1 (NTMT1): MTaseGlo Assay (AID 1645874; active = well fitted curve in the direction sought with a large enough effect; an effect the other way counts as inactive or inconclusive;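 also: luminescence from SAH made as NTMT1 methylates SPKRIA peptide using SAM; nearly all actives have a fitted effect of over 65% in size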)
# Procedure, shortened: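 Room-temperature NTMT1 reaction, 30 min, with 100 uM SAM and 1 uM SPKRIA substrate; enzyme 125 nM. Read-out: MTase-Glo luminescence, normalized to no-enzyme and DMSO controls.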
# Chain of Cytochrome P450 2D6 (Homo sapiens) (P10635 whole entry, looked up): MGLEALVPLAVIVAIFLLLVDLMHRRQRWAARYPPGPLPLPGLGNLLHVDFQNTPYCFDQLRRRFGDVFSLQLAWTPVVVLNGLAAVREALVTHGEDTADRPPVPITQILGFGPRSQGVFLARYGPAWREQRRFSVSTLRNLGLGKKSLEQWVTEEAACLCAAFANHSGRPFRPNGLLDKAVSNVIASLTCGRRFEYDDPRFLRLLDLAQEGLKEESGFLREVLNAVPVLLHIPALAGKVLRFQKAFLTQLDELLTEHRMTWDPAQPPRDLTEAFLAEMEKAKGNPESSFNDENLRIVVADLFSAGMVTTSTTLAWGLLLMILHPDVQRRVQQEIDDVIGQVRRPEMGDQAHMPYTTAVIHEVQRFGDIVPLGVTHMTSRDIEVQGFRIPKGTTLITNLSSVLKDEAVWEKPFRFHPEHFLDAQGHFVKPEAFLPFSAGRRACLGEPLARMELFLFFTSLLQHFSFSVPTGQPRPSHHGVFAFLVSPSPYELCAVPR
# Chain of Cytochrome P450 2C9 (Homo sapiens) (P11712 whole entry, looked up): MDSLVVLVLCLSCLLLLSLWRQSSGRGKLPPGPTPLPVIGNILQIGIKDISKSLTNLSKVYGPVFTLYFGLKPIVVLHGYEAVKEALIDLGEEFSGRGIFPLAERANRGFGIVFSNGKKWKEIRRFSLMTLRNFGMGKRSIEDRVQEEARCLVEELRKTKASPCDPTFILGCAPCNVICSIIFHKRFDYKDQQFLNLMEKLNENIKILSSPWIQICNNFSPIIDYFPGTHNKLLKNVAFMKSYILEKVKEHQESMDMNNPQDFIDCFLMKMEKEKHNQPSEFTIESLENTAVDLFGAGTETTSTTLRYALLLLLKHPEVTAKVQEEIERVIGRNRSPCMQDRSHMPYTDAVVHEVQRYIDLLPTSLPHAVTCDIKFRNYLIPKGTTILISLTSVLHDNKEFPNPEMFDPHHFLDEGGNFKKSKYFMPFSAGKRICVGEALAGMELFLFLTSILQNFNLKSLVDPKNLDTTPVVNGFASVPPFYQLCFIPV
# Chain of N-terminal Xaa-Pro-Lys N-methyltransferase 1 (Homo sapiens) (Q9BV86 whole entry, looked up): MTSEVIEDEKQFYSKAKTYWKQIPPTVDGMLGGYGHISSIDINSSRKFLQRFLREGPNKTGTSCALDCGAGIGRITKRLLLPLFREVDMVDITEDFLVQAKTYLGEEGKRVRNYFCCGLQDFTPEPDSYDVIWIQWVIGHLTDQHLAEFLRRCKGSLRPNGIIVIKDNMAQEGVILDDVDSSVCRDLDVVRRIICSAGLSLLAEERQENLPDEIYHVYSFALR
smiles,measurement,setting,value
C#C[C@]1(O)CC[C@H]2[C@@H]3CCC4=CC(=O)CC[C@]4(C)[C@H]3CC[C@@]21C,Potency,[1],inactive
same,Potency,[2],inactive
CCC(CC)(CNC(=O)CCCO)c1cccc(OC)c1,outcome,[3],inactive
same,Potency,[2],inactive
same,"activity change, negative = inhibition",[4],-32.3%
same,Potency,[5],inactive
CCCCCCCCCCCCCCCCCC(=O)O,Potency,[1],inactive
same,Potency,[2],inactive
same,Potency,[6],inactive
same,"activity change, negative = inhibition",[4],-6.11%
CCC(C)(C)c1ccc(O)cc1,outcome,[3],inactive
same,Potency,[1],inactive
same,Potency,[5],inactive
C[C@H](N)C(=O)c1ccccc1,outcome,[7],inactive
NS(=O)(=O)c1cc(C2(O)NC(=O)c3ccccc32)ccc1Cl (configuration not stated),Potency,[6],inactive
same,Potency,[4],inactive
CC(=O)N(CC(O)CO)c1c(I)c(C(=O)NCCO)c(I)c(C(=O)NCC(O)CO)c1I (configuration not stated),Potency,[6],inactive
same,"activity change, negative = inhibition",[4],-15%
CCO[C@H](Cc1ccc(OCCc2ccc(OS(C)(=O)=O)cc2)cc1)C(=O)O,Potency,[6],inactive
same,Potency,[4],inactive
CN1CCN(C(c2ccccc2)c2ccc(Cl)cc2)CC1 (configuration not stated),Potency,[6],inactive
same,Potency,[4],10 µM (active)
COc1nccnc1NS(=O)(=O)c1ccc(N)cc1,Potency,[6],inactive
same,Potency,[4],inactive
NNC(=O)c1ccncc1,Potency,[6],inactive
same,Potency,[4],inactive
CO[C@@]1(NC(=O)CSCC#N)C(=O)N2C(C(=O)O)=C(CSc3nnnn3C)CS[C@@H]21,Potency,[6],inactive
same,Potency,[4],inactive
O=c1c(-c2ccc(O)cc2)coc2cc(O)cc(O)c12,Potency,[6],inactive
same,"activity change, negative = inhibition",[4],-23.9% [at 114 µM]
C#C[C@]1(O)CC[C@H]2[C@@H]3CCc4cc(OC5CCCC5)ccc4[C@H]3CC[C@@]21C,Potency,[6],inactive
same,"activity change, negative = inhibition",[4],-15.1%
COC(=O)CCCCC(CCSS/C(CCO)=C(\C)N(C=O)Cc1cnc(C)nc1N)SC(C)=O (configuration not stated),Potency,[6],inactive
same,Potency,[4],inactive
O=C1c2ccccc2C(=O)c2c1ccc(O)c2O,Potency,[6],inactive
same,Potency,[4],inactive
CCC1=C(C)CN(C(=O)NCCc2ccc(S(=O)(=O)NC(=O)NC3CCC(C)CC3)cc2)C1=O (configuration not stated),Potency,[6],inactive
same,Potency,[4],inactive
Cc1c(NC(=O)c2cccnc2)c(=O)n(-c2ccccc2)n1C,Potency,[6],inactive
same,Potency,[4],inactive
O=C(O)/C=C\C(=O)O,Potency,[6],inactive
same,Potency,[4],inactive
O=C(O)Cc1cccc2ccccc12,Potency,[6],inactive
same,Potency,[4],inactive
CN1CCN(CC(=O)N2c3ccccc3C(=O)Nc3cccnc32)CC1,outcome,[6],inactive [at 5.25 µM]
same,outcome,[4],inactive [at 5.25 µM]
NCC(=O)CCC(=O)O,Potency,[6],inactive
same,"activity change, negative = inhibition",[4],-19.8%
C[C@H]1O[C@@H](n2cc(F)c(=O)[nH]c2=O)[C@H](O)[C@@H]1O,Potency,[6],inactive
same,"activity change, negative = inhibition",[4],-10.7% and -12.7%
CCCCC(CC)COC(=O)c1ccccc1O (configuration not stated),Potency,[6],inactive
same,Potency,[4],inactive
CCCCCCCCCCCC(=O)[O][Sn]([CH2]CCC)([CH2]CCC)[O]C(=O)CCCCCCCCCCC,Potency,[6],inactive
same,"activity change, negative = inhibition",[4],-23.2%
CCCCCCCCCCCCCCCC(=O)OC(C)C,Potency,[6],inactive
same,Potency,[4],inactive
CN(C)CCOC(=O)C(c1ccccc1)C1(O)CCCC1 (configuration not stated),Potency,[6],inactive
same,"activity change, negative = inhibition",[4],1%
C[N+]1(C)[C@@H]2CC(OC(=O)[C@H](CO)c3ccccc3)C[C@H]1[C@@H]1O[C@@H]12 (some centres not stated),Potency,[6],inactive
same,Potency,[4],inactive
NS(=O)(=O)c1cc(C(=O)O)cc(N2CCCC2)c1Oc1ccccc1,Potency,[6],inactive
same,Potency,[4],inactive
CC(=O)OCC(=O)[C@@]1(O)CC[C@H]2[C@@H]3CCC4=CC(=O)CC[C@]4(C)[C@H]3C(=O)C[C@@]21C,Potency,[6],inactive
same,"activity change, negative = inhibition",[4],-2.62% and -39.8%
Nc1ccc(S(=O)(=O)c2ccc(N)cc2)cc1,Potency,[6],inactive
same,Potency,[4],inactive
Cc1cc2nc3c(=O)[nH]c(=O)nc-3n(C[C@H](O)[C@H](O)[C@H](O)CO)c2cc1C,Potency,[6],inactive
same,Potency,[4],inactive
Nc1ccc(C(=O)Oc2ccccc2)c(O)c1,Potency,[6],inactive
same,Potency,[4],inactive
CC(C)CN(C[C@@H](OP(=O)(O)O)[C@H](Cc1ccccc1)NC(=O)O[C@H]1CCOC1)S(=O)(=O)c1ccc(N)cc1,Potency,[6],inactive
same,"activity change, negative = inhibition",[4],-18.7%
CC(=O)OCC(=O)[C@@]1(O)[C@H](OC(C)=O)C[C@H]2[C@@H]3CCC4=CC(=O)C=C[C@]4(C)[C@@]3(F)[C@@H](O)C[C@@]21C,Potency,[6],inactive
same,Potency,[4],inactive
CCN1C(=O)NC(c2ccccc2)C1=O (configuration not stated),Potency,[6],inactive
same,"activity change, negative = inhibition",[4],-1.94%
CCN1CCN(C(=O)N[C@@H](C(=O)N[C@@H]2C(=O)N3[C@@H]2SC(C)(C)[C@H]3C(=O)O)c2ccccc2)C(=O)C1=O,Potency,[6],inactive
same,Potency,[4],inactive
COc1c2occc2cc2ccc(=O)oc12,Potency,[6],inactive
same,Potency,[4],inactive
CC(C)(C)NC[C@H](O)COc1nsnc1N1CCOCC1,Potency,[6],inactive
same,"activity change, negative = inhibition",[4],-5.6%
CCN1CC(CCN2CCOCC2)C(c2ccccc2)(c2ccccc2)C1=O (configuration not stated),Potency,[6],inactive
same,"activity change, negative = inhibition",[4],-22.6%
COc1cc2c3cc1Oc1cc(ccc1O)C[C@@H]1c4c(cc(OC)c(O)c4Oc4ccc(cc4)C[C@@H]3N(C)CC2)CC[N+]1(C)C,Potency,[6],inactive
same,Potency,[4],inactive
CC(=O)SCC(CC(=O)c1ccc(C)cc1)C(=O)O (configuration not stated),Potency,[6],inactive
same,Potency,[4],inactive
CN1C(CSCC(F)(F)F)Nc2cc(Cl)c(S(N)(=O)=O)cc2S1(=O)=O (configuration not stated),Potency,[6],inactive
same,"activity change, negative = inhibition",[4],-21.3%
Cc1c(I)c(=O)n(-c2ccccc2)n1C,Potency,[6],inactive
same,Potency,[4],inactive
CCCc1c2oc(C(=O)O)cc(=O)c2cc2c(=O)cc(C(=O)O)n(CC)c12,Potency,[6],inactive
same,"activity change, negative = inhibition",[4],-16.5%
O=C1c2c(O)cccc2Cc2cccc(O)c21,Potency,[6],inactive
same,Potency,[4],inactive
COc1ccccc1OCC(O)CO (configuration not stated),Potency,[6],inactive
same,"activity change, negative = inhibition",[4],-15.9%
Nc1nc(-c2ccccc2)c(Br)c(=O)[nH]1,Potency,[6],inactive
same,Potency,[4],inactive
COC(=O)/C=C\C(=O)OC,Potency,[6],inactive
same,"activity change, negative = inhibition",[4],-18.2%
